ST2 inh: IL1RL1 inhibition. 78,000 tested, 2.3% active. inhibition, % for hits at 17 µM. AlphaLISA ST2-Fc/biotin-IL-33 interaction, 1 h. AID 1259354; in the data active means inhibition above about 30%
Target sequence (Q01638 whole entry, looked up): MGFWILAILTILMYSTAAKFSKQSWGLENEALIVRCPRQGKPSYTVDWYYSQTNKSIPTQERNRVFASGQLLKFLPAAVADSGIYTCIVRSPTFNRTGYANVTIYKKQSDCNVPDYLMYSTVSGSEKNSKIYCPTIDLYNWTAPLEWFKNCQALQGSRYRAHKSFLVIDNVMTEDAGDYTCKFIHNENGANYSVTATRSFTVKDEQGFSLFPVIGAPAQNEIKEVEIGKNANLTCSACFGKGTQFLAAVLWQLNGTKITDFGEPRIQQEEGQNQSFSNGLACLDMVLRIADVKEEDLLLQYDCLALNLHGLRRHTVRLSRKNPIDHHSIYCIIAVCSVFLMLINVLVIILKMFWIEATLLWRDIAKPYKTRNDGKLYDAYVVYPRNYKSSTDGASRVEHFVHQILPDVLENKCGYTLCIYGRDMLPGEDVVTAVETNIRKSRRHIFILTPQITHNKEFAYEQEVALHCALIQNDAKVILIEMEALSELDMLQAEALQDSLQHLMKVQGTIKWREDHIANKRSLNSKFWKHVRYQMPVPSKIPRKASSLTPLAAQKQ
* = called active by the depositor; ! = not active in a repeat. Shown is part of a subset that was picked to be rich in hits.

`CN1C[C@@H](NC(=O)c2ccccc2)C[C@H]1c1nc(-c2ccc(F)cc2)no1` gave ST2 inh inactive.
Screening Cc1ccc(C)c(C2=C/C(=C3/c4ccccc4-c4ncccc43)C(=O)O2)c1 returned ST2 inh 43.0%*.
For CCc1nc(NC(=O)N2CCN(c3ccncc3C)CC2)nn1C the results were ST2 inh inactive.
For Cc1ccc(C2CC(c3cccs3)=NN2S(=O)(=O)c2ccc(C)cc2)cc1 (stereo unspecified) the results were ST2 inh 33.0%*.
For Cc1ccc(S(=O)(=O)N2CCN(C(=O)CN3CCCC3)C2c2ccccc2)cc1 (stereo unspecified) the results were ST2 inh inactive.
`OCCN1CCN(c2nc(NCc3ccco3)c3ccccc3n2)CC1` gave ST2 inh inactive.
For COc1ccc(-c2ccc[nH]2)cc1 the results were ST2 inh 42.0%*.
CC1CCCCC1NC(=O)COc1ccc2c(c1)C(=O)CC(C)(C)O2 (stereo unspecified) was read as ST2 inh inactive.
For Cc1ccccc1-c1cc(N2CCN(S(C)(=O)=O)CC2)ncn1 the results were ST2 inh inactive.
Cc1ccc(-n2c(=O)c3sccc3n(Cc3ccccc3C#N)c2=O)cc1 was read as ST2 inh inactive.
`CC1C(=O)C(C)C(c2ccc(N(C)C)cc2)NC1c1ccc(N(C)C)cc1` (stereo unspecified) gave ST2 inh 36.0%*!.
COc1ccc(/C=C2\SC(=O)N(c3cccc(C)c3)C2=O)cc1 was read as ST2 inh inactive.
Screening CN1C[C@@H](NC(=O)Nc2ccc(C(F)(F)F)cc2)C[C@H]1c1nc(-c2ccccc2)no1 returned ST2 inh inactive.
Screening CN(C)CCN(CC1CCCN(Cc2ccccc2F)C1)C(=O)c1cccc2nccnc12 (stereo unspecified) returned ST2 inh inactive.
`CCN(CC)CC(=O)N(CC1CCN(CCOC)CC1)CC1CCCN1CC` (stereo unspecified) gave ST2 inh inactive.
CCOc1ccccc1NC(=O)CC(=O)N(C)Cc1ccnc2ccccc12 was read as ST2 inh inactive.
Screening CCC(c1ccccc1)c1nc(-c2ccncc2)no1 (stereo unspecified) returned ST2 inh inactive.
Cc1ccsc1C1(C(=O)N2CCC(O)(C(=O)O)CC2)CC1(C)C (stereo unspecified) was read as ST2 inh inactive.
Screening CC(C)(C)n1cnc2cc(NCc3ccc(Cl)cc3Cl)ccc21 returned ST2 inh inactive.
Screening O=[N+]([O-])c1cc2c(cc1C=Nc1ccc(O)c(-c3nc4ccccc4[nH]3)c1)OCO2 returned ST2 inh 30.0%*.
`CCCc1nc(C)cc(-c2cc(N)nc3[nH]ccc23)n1` gave ST2 inh inactive.
CCOc1ccc(NC(=O)Cn2c(=O)n(-c3ccc(C)c(F)c3)c(=O)c3sccc32)cc1 was read as ST2 inh inactive.
Screening O=C(O)c1cccc(N=Cc2cccc([N+](=O)[O-])c2O)c1 returned ST2 inh inactive.
`COc1ccc(OC)c(-c2c(C#N)c(N)nc(OC)c2C#N)c1` gave ST2 inh inactive.
Screening Nc1ncnc2c1ncn2CCOc1ccccc1 returned ST2 inh inactive.
Screening Cc1c(N=Cc2cc([N+](=O)[O-])ccc2N2CCCCCC2)c(=O)n(-c2ccccc2)n1C returned ST2 inh 42.0%*.
Screening Cc1nc2ccccc2c2c1C(=O)N(c1ccc(C(N)=O)cc1)C2=O returned ST2 inh inactive.
Cc1cc(=O)c2c([nH]1)C(O)=C(CN(C)C)C(=O)C2=O was read as ST2 inh 43.0%*.
COc1ccc(COCC(O)CN2CCN(C)CC2)cc1OC (stereo unspecified) was read as ST2 inh inactive.
Cc1c(-c2nc3ccccc3c(=O)o2)cccc1[N+](=O)[O-] was read as ST2 inh 30.0%*.
CC1CCc2cc(F)ccc2N1S(C)(=O)=O (stereo unspecified) was read as ST2 inh inactive.
`COc1ccccc1CNC(=O)C[C@@H]1CCNC[C@@H]1Cc1cc(-c2ccccc2)on1` gave ST2 inh inactive.
For CCOc1ccc(S(=O)(=O)N=C2C=C(Nc3ccc(O)cc3)C(=O)c3ccccc32)cc1 the results were ST2 inh 84.0%*.
Screening COc1cccc2c1OC1(C)CC2NC(=O)N1c1cccc(Cl)c1 (stereo unspecified) returned ST2 inh inactive.
Screening O=C(CNS(=O)(=O)c1cccs1)Nc1ccc(Br)cc1 returned ST2 inh inactive.
`C(=Nc1cc(-c2ccccc2)nn1-c1ccccc1)c1cccnc1` gave ST2 inh 33.0%*.
`CC(C)c1ccc(-c2nc(C(N)=O)c3c(n2)n(-c2ccc(F)cc2)c(=O)n3C)cc1` gave ST2 inh inactive.
Cc1ccnc(NCCn2cc(C3CC=CCC3)nn2)c1 (stereo unspecified) was read as ST2 inh inactive.
Screening O=C(c1ccccc1-c1ncc[nH]1)N1CCCC(C(=O)N2CCCC2)C1 (stereo unspecified) returned ST2 inh inactive.
Screening COCC(Nc1nc(-c2ccncc2)nc2c1CNC2)c1ccnn1C (stereo unspecified) returned ST2 inh inactive.
O=C1c2ccc(Oc3ccc4c(c3)C(=O)N(c3nccs3)C4=O)cc2C(=O)N1c1nccs1 was read as ST2 inh inactive.
Screening Cn1c(=O)c2c(nc(Br)n2Cc2ccc(F)cc2)n(C)c1=O returned ST2 inh inactive.
For CC[C@H]1CN(S(=O)(=O)c2ccccc2)CC[C@H]1CC(=O)NCc1cccnc1 the results were ST2 inh inactive.
CCOC(=O)C1(Cc2ccccc2C(F)(F)F)CCN(Cc2cccnc2)CC1 was read as ST2 inh inactive.
For Cc1ccc(OCC(O)CNC(C)(C)C)cc1C (stereo unspecified) the results were ST2 inh inactive.
O=C(Cc1cccs1)N1CCc2c(c(C(=O)N3CCOCC3)nn2CCCc2ccccc2)C1 was read as ST2 inh inactive.
For CCOc1cc2c(cc1OCC)C1C(C(=O)Nc3cccc(C)n3)c3ccccc3C(=O)N1CC2 (stereo unspecified) the results were ST2 inh inactive.
CC(Cn1cnc2ccccc21)C(=O)O (stereo unspecified) was read as ST2 inh inactive.
`COc1ccc(/C=c2\sc3n(c2=O)CN(c2ccc(C(C)=O)cc2)CN=3)cc1` gave ST2 inh inactive.
Screening COc1ccc(C=Nc2ccc3oc(-c4ccncc4)nc3c2)cc1Cl returned ST2 inh 33.0%*.
`CCOc1ccccc1NC(=O)c1c(-c2ccccc2Cl)noc1C` gave ST2 inh inactive.
`Cn1c(=O)cc(SCC(=O)NCCCN2CCCCCC2)c2ccc(Cl)cc21` gave ST2 inh inactive.
O=c1[nH]c(/C=C/c2ccccc2)nc2sc3c(c12)CCCC3 was read as ST2 inh inactive.
`CCOC(=O)c1c[nH]c2c(C)c(Cl)ccc2c1=O` gave ST2 inh inactive.
For Cc1nn(C)c(C)c1CCC(=O)N1CCN(C(=O)C2CCCO2)CC1 (stereo unspecified) the results were ST2 inh inactive.
`c1ccc(CN2CC[C@H](c3nnc(-c4cccnc4)o3)C2)cc1` gave ST2 inh 34.0%*.
Screening CC1CN(C(=O)Cn2cnc3c2c(=O)n(C)c(=O)n3C)CC(C)O1 (stereo unspecified) returned ST2 inh 95.0%*.
For COc1ccc(CN[C@H]2C[C@@H](c3nc(-c4ccc(OC)cc4)no3)N(C)C2)cc1 the results were ST2 inh inactive.
For C[C@@H]1O[C@@H](OC[C@H]2O[C@@H](Oc3c(-c4ccc(O)cc4)oc4cc(O)cc(O)c4c3=O)C(O)[C@@H](O)C2O)[C@H](O)[C@H](O[C@@H]2O[C@H](CO)[C@@H](O)[C@H](O)[C@H]2O)[C@H]1O (stereo partly specified) the results were ST2 inh inactive.
CCN(CC)c1ccc(C2CC(=O)C3=C(C2)Nc2ccccc2NC3c2ccccc2)cc1 (stereo unspecified) was read as ST2 inh inactive.
COc1ccc(-c2ncc(CN3CCCC(Nc4ccc(F)cc4)C3)cn2)cc1 (stereo unspecified) was read as ST2 inh inactive.
